ST2 inh: inhibitors of human ST2 (IL1RL1) binding to IL-33; Q01638; 78,000 tested, 2.3% active; AlphaLISA ST2-Fc/biotin-IL-33 interaction, 1 h; inhibition, % for hits at 17 µM; in the data active means inhibition above about 30%
Target sequence (Q01638 whole entry, looked up): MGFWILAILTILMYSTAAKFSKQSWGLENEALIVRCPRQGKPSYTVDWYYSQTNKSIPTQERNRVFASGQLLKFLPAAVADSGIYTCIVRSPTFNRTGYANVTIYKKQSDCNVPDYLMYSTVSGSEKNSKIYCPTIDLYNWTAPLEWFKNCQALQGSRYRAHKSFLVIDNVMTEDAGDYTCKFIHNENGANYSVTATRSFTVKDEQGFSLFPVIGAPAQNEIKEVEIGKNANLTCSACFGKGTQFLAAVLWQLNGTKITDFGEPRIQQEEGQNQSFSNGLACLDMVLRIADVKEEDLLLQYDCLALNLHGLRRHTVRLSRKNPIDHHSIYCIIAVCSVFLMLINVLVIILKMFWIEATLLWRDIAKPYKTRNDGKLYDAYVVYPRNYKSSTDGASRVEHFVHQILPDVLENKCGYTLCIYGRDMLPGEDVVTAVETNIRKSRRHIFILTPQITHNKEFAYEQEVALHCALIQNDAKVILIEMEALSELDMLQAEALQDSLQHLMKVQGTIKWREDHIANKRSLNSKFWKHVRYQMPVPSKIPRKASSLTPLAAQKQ
Numbers stand for hits; – = inactive; ! = not confirmed by another sample. Shown is part of a subset that was picked to be rich in hits.

SMILES	ST2 inh
CC(=O)c1cc(CN2CCCC(N3CCN(c4cccc(Cl)c4)CC3)C2)cs1 (stereo not drawn)	–
N#Cc1nc(-c2ccc(F)cc2)oc1NCc1ccco1	–
CCc1cccc(NS(=O)(=O)c2ccc3[nH]c(=O)sc3c2)c1	–
Cc1ccc(C2=N/C(=C\c3cccnc3)C(=O)O2)cc1[N+](=O)[O-]	–
O=C(c1n[nH]c2c1CCC2)N1CCc2c(c(C(=O)N3CCOCC3)nn2CCCc2ccccc2)C1	–
COC(=O)c1sc2ccccc2c1NC(=O)c1ccco1	–
COc1ccccc1/C=C1\SC(N2CC(C)OC(C)C2)=NC1=O (stereo not drawn)	–
O=C(CSc1nnc2c(n1)[nH]c1ccccc12)Nc1nc2ccc([N+](=O)[O-])cc2s1	–
C=CCc1ccc(OCCOc2ccc(C=O)cc2OC)c(OC)c1	–
COc1ccc(C(=O)Nc2cc(Cl)ccc2C)cc1[N+](=O)[O-]	–
c1ccc(COc2ccc(CN3CCN(c4ncccn4)CC3)cc2)cc1	–
Cc1cc(=O)oc(C)c1C(=O)NCC(C)CN1CCC(C)CC1 (stereo not drawn)	–
O=C(CS(=O)(=O)c1cn(Cc2ccccc2Cl)c2ccccc12)NC1CCCCC1	32%
Fc1ccccc1OCCCOc1ccccc1F	–
COc1cc(/C=C/CO)ccc1O[C@@H]1O[C@H](CO)[C@@H](O)[C@H](O)[C@H]1O	–
Cc1ccccc1OCc1nc(C#N)c(NCc2ccc(F)cc2)o1	34%
O=[N+]([O-])c1ccccc1S(=O)(=O)Nc1ccc(Cl)c(Cl)c1	–
O=C1NN(c2cccc(Cl)c2)C(=O)/C1=C\c1cccn1-c1ccc([N+](=O)[O-])cc1	59.0%
O=C1CC(c2ccccc2)=Nc2ccccc2N1	–
COc1ccc(/C=C/c2nc(N)nc(-c3ccccc3O)n2)cc1	–
CC(=O)c1ccc(C(=O)Nc2ccc(N3CCOCC3)cc2)cc1	–
CC1CC(=O)C2=C(C1)OC(N)=C(C#N)C2c1ccco1 (stereo not drawn)	–
O=C(NCCc1ccc(Cl)cc1)c1ccc(Cn2c(=O)[nH]c3ccsc3c2=O)cc1	37%!
Cn1c(=O)c2c(-c3ccccc3)n3ncccc3c2n(C)c1=O	–
CCCCN(CCCC)S(=O)(=O)c1cccc2nonc12	31%
SMILES	ST2 inh
CCSc1nc2c(c(=O)[nH]1)C(c1cccc(OC)c1)C1=C(CC(C)(C)CC1=O)N2 (stereo not drawn)	–
CC(=O)c1sc(NC(=O)c2ccc(S(=O)(=O)N3CCc4ccccc43)cc2)nc1C	–
COc1ccc(N/C=C(\C#N)c2nc(-c3cc4cc([N+](=O)[O-])ccc4oc3=O)cs2)c(OC)c1	–
Cc1cccc(OCCN2CCCN(C(=O)c3ccco3)CC2)c1C	–
CC1=NN(c2cccc(Cl)c2)C(=O)/C1=C\c1ccc(-c2ccc(C(=O)O)c(Cl)c2)o1	–
OCCN1CCN(c2nc(NCc3ccco3)c3ccccc3n2)CC1	–
O=C(N[C@H]1CCN2C(=O)N(c3ccc(OC(F)(F)F)cc3)C(=O)[C@@H]2C1)c1ccncc1	–
O=C(NCc1ccc(Cl)cc1)[C@@H]1Cc2nc[nH]c2CN1Cc1cc2ccccc2o1	–
CC1=C(C(N)=O)C(c2cccnc2)n2nc(SCc3ccccc3Cl)nc2N1 (stereo not drawn)	–
Cc1ccc(NCN2C(=O)c3ccccc3C2=O)c(C)c1	–
Cc1ccc(C2=C/C(=C\c3cccs3)C(=O)O2)cc1C	68%
CCC(=O)Nc1ccc(OCC(=O)N2CCCC2c2ccccc2C)cc1 (stereo not drawn)	–
CCC1CCCCN1S(=O)(=O)c1ccc2[nH]c(=O)cc(C(=O)NCCC(C)C)c2c1 (stereo not drawn)	–
O=C(Cc1ccccc1)Nc1cccc(C(=O)O)c1	–
CC(C)(C)C1CCc2onc(C(=O)Nc3cccc(Cl)c3)c2C1 (stereo not drawn)	–
CCCn1cnc2c1CN(S(=O)(=O)c1ccc(F)cc1)[C@H](C(=O)OC)C2	–
CN(C)C(CNC(=O)Nc1nnc(C(F)(F)F)s1)c1ccccn1 (stereo not drawn)	–
Cc1cc(/C=C2\C(=O)NC(=O)N(C)C2=O)c(C)n1-c1ccc(F)c(Cl)c1	46%
Oc1oc(-c2ccc(Cl)cc2)nc1C=Nc1cc(Cl)ccc1Cl	–
COc1ccc(C(CC(=O)O)C(=O)O)cc1 (stereo not drawn)	–
Cc1ccccc1OCCCCN1CCCCC1	–
O=C1Nc2ccc(Br)cc2/C1=C/c1cccc(F)c1	30%
O=C(NCCc1ccccc1)c1ccc2nc3sc4c(c3c(=O)n2c1)CCCC4	–
O=C(C(Cl)Cl)N1CCN(c2ccc([N+](=O)[O-])cc2)CC1	–
Cc1nc2sccn2c1C(=O)N1[C@H]2CCNC[C@@H]1CC2	–
SMILES	ST2 inh
CCCCC(=O)Nc1ccc(NC(=O)c2ccccc2F)cc1OC	–
COc1ccc(CNc2ncnc(NCc3ccc(OC)cc3)c2[N+](=O)[O-])cc1	–
CC1(C)Cc2ccccc2-c2nc(-c3ccccc3)oc(=O)c21	41.0%
Cc1ccc(S(=O)(=O)N=C2C=C(Nc3cccc(C(=O)O)c3)C(=O)c3ccccc32)c(C)c1	48%
O=C(Nc1cccc(C(F)(F)F)c1)N[C@H]1CO[C@H]2[C@@H]1OC[C@H]2OC(=O)Nc1ccc(Oc2ccccc2)cc1	31%
N#Cc1nc(COc2ccc(Cl)cc2)oc1N1CCN(Cc2ccccc2)CC1	57.0%
O=C(c1ccc(N2CCC(NCC3(N4CCOCC4)CCCC3)CC2)cc1)N1CCCC(O)C1 (stereo not drawn)	31%
O=C(CSc1ccc2nnc(-c3cccnc3)n2n1)N1CCCC(c2ccccc2)CC1 (stereo not drawn)	36.0%
CCNC(=O)O[C@@H]1CO[C@H]2[C@@H]1OC[C@@H]2NC(=S)Nc1cccc(C(=O)OC)c1	34%
O=C(Cn1cnc2c(cnn2-c2ccc(Cl)cc2)c1=O)OCc1ccccc1	–
CC(C)Sc1nc2ncnc(N)c2[nH]1	–
CCSc1nc(-c2ccccc2)ccc1C#N	–
Cc1ccc(C(=O)Nc2nc3ccc4nc(C)sc4c3s2)cc1	–
CC(=O)NS(=O)(=O)c1ccc(NC(=O)C(Cl)Cl)cc1	–
CCOC(=O)c1c(NC(=O)c2cccs2)sc2c1CCN(Cc1ccccc1)C2	–
COc1ccc(N=c2oc3ccccc3cc2C(=O)Nc2ccc(C)cc2)cc1	–
O=S(=O)(c1ccc(-c2ccccc2)cc1)N1CCSC1c1ccccc1 (stereo not drawn)	–
CCc1cn[nH]c1C1CCN(C(=O)c2cc3sccc3[nH]2)CC1	–
Cc1ccc(S(=O)(=O)C2(C(=O)Nc3ccc(Cl)cc3)CC2)cc1	–
COC(=O)[C@@H]1C[C@@H](NC(=O)c2cc(-n3cccn3)ccc2Cl)CN1C	–
Fc1ccc(CN2CCCCCCC2)cc1	–
O=C(Nc1ccc(Cl)cc1)c1cnccn1	–
CC(C)c1nc2cccnc2n1CCN1CCNCC1	–
Cn1c(-c2cc3ccc(O)c(CN4CCOCC4)c3oc2=O)nc2ccccc21	–
CCOc1ccc(-c2nnc3cccc(Cl)n23)cc1OC	41.0%
SMILES	ST2 inh
CS(=O)(=O)Nc1ccc(Cl)c2cccnc12	–
CCn1ccc(-c2[nH]cnc2-c2ccccc2)n1	–
Cc1noc(C)c1NC(=O)NCc1ccc2[nH]c3c(c2c1)CCCC3	–
COCCCNC(=O)c1cccn2c(=O)c3cc4ccccc4cc3nc12	30%
Cc1ccc(-c2ccc(/C=C3/NC(=O)NC3=O)o2)cc1[N+](=O)[O-]	41%
CCOc1ccc(NC2=C([N+](=O)[O-])CS(=O)(=O)C2)cc1	–

Screens: PubChem BioAssay, Paczesny and Yang Labs, IUPUI and University of Michigan
